In PubChem BioAssay AID1851 (National Center for Advancing Translational Sciences (NCATS), 2009):
Among all 16,000 compounds or so, about 5,800 (36%) were called active. Inconclusive results (about 23%) are left out. Calls follow the shape of the dose curve; as a rule, active = well fitted curve in the direction sought with a large enough effect; inconclusive = small, poorly fitted or top-dose-only effect, or effect the other way; inactive = no such curve, though single readings can be large or run the other way. Some of the results follow. Where a structure was tested more than once in an assay, its records may differ in their call.

What follows are compounds tested against Cytochrome P450 2C19 (Homo sapiens) (UniProt P33261) (assay: Cytochrome panel assay with activity outcomes). Settings: recombinant CYP, pro-luciferin dealkylation, luminescence, p450-cyp2c19; series mostly up to 57.1 µM.
Cytochrome P450 2C19 (Homo sapiens), sequence (P33261 whole entry, looked up): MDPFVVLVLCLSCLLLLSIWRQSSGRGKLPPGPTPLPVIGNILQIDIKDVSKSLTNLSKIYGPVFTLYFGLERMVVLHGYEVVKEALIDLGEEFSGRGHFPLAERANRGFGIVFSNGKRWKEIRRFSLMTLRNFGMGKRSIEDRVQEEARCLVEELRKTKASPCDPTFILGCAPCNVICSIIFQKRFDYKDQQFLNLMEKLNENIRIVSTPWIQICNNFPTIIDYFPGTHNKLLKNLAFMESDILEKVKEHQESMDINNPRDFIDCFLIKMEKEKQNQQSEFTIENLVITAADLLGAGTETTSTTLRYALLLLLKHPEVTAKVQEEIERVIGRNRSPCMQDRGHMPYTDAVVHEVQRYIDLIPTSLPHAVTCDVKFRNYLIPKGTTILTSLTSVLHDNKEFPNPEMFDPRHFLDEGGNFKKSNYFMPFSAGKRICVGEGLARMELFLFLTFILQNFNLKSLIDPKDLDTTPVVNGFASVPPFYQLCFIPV
% is scaled to controls: 0 for no effect and ±100 for the full control effect.

Question: `COc1ccc(-c2nc3cnc(Nc4ccccc4)nc3n(Cc3cccs3)c2=O)cc1` was tested. Which AC50 did it give?
Answer: The AC50 was “inactive”.

Question: With `O=C1[C@H]2[C@H]3[C@H](O)[C@H](O)C/C(=N/OC[C@@H](O)COCc4ccco4)[C@@H]3CC[C@@H]2C(=O)N1C1CCCCC1` as the compound, how does the activity, negative = inhibition read?
Answer: The activity, negative = inhibition was 9.78% [at 11.4 µM] (inactive).

Question: `COc1cccc(-c2nc(NCc3cccnc3)c3ccccc3n2)c1` was tested. Which AC50 did it give?
Answer: Its AC50 is 25.1 µM (active).

Question: With `COc1ccc2c(c1)Cc1cc(N=[N+]([O-])c3ccc4c(c3)Cc3cc(OC)ccc3-4)ccc1-2` as the compound, how does the activity, negative = inhibition read?
Answer: The activity, negative = inhibition was -35.1% [at 11.4 µM] (inactive).

Question: How did the AC50 turn out when `O=C(Nc1ccccc1)N1CC2(CCN(C(=O)c3cc(C(F)(F)F)cc(C(F)(F)F)c3)CC2)C1` was run?
Answer: Its AC50 is “inactive”.

Question: How did the AC50 turn out when `COc1ccc(NC(=O)CSc2nc(C)c3c(c2C#N)CCCC3)cc1` was run?
Answer: The AC50 was 1.12 µM (active).

Question: With `N[C@@H](CS(=O)O)C(=O)O` as the compound, how does the AC50 read?
Answer: Its AC50 is “inactive”.

Question: Which activity, negative = inhibition does the source give for `Cc1noc(NC(=O)Nc2ccccc2F)c1C#N` here?
Answer: The activity, negative = inhibition was -17.8% [at 11.4 µM] (inactive).

Question: With `Cc1ccc(S(=O)(=O)N[C@H]2COC(=O)C/C=C\[C@@H](C)COC(=O)C/C=C\[C@@H]2C)cc1` as the compound, how does the activity, negative = inhibition read?
Answer: The activity, negative = inhibition was 12.1% [at 11.4 µM] (inactive).

Question: How did the activity, negative = inhibition turn out when `C=CCSC[C@@H]1Nc2cc(Cl)c(S(N)(=O)=O)cc2S(=O)(=O)N1` was run?
Answer: The activity, negative = inhibition was 7.79% [at 25.6 µM] (inactive).

Question: For `O=[N+]([O-])c1ccc(CSc2ncnc3c2ncn3[C@@H]2O[C@@H](CO)[C@@H](O)[C@H]2O)cc1`, which AC50 is on record?
Answer: Its AC50 is “inactive”.

Question: `c1ccc(-c2ccc(N3CCCC4(CCNCC4)C3)cc2)cc1` was tested. Which AC50 did it give?
Answer: The AC50 was 15.8 µM (active).

Question: With `COC(=O)[C@@H]1C[C@H]1[C@@H](NC(=O)c1cc(C)on1)c1ccccc1` as the compound, how does the AC50 read?
Answer: Its AC50 is 15.8 µM (active).

Question: Which activity, negative = inhibition does the source give for `O=C(O)NCC1CCCCC1` (tested in a mixture with another compound) here?
Answer: The activity, negative = inhibition was -22.4% [at 11.4 µM] (inactive).

Question: How did the AC50 turn out when `CN(C)C(=O)c1ccc(-c2ccc3ncnc(N4CCNCC4)c3c2)cc1` was run?
Answer: The AC50 was “inactive”.

Question: `CCCC[C@@H]1CN2[C@H](c3ccc(Br)cc3)[C@H](C)CC[C@H]2C(=O)O1` was tested. Which AC50 did it give?
Answer: The AC50 was 3.98 µM (active).

Question: How did the AC50 turn out when `Cc1cccc(NC(=S)NC(=O)c2cc(-c3ccccc3)nc3ccccc23)c1` was run?
Answer: The AC50 was 1.58 µM (active).

Question: With `COCCn1c(=O)c(CCc2ccccc2)nc2cnc(Oc3cccc(Cl)c3)nc21` as the compound, how does the AC50 read?
Answer: Its AC50 is 15.8 µM (active).

Question: For `O=C(O)C1CCN(c2ncnc3ccc(-c4ccccc4C(F)(F)F)cc23)CC1`, which AC50 is on record?
Answer: The AC50 was “inactive”.

Question: With `C#CCCCO/N=C1/C[C@@H](O)[C@@H](O)[C@@H]2[C@@H]3C(=O)N(C[C@@H]4CCCO4)C(=O)[C@H]3CC[C@@H]12` as the compound, how does the activity, negative = inhibition read?
Answer: The activity, negative = inhibition was 1.94% [at 11.4 µM] (inactive).

Question: How did the AC50 turn out when `CCCS(=O)(=O)N1CCCC(C(=O)NCCN2CCOCC2)C1` (configuration not stated) was run?
Answer: Its AC50 is “inactive”.

Question: For `CCC1(C)CC(CCNS(=O)(=O)c2ccc(C)cc2)(c2ccc(C)cc2)CCO1` (configuration not stated), which AC50 is on record?
Answer: The AC50 was 3.98 µM (active).

Question: With `CCCCCc1nc2c(C#N)c(-c3ccc(Cl)cc3)ccn2n1` as the compound, how does the AC50 read?
Answer: The AC50 was 7.94 µM (active).

Question: How did the AC50 turn out when `CC[N+](CC)(CC)CC(=O)Nc1c(C)cccc1C` was run?
Answer: Its AC50 is “inactive”.

Question: How did the activity, negative = inhibition turn out when `Nc1ncnc2c1ncn2CCCCC(=O)O` was run?
Answer: The activity, negative = inhibition was 24.1% [at 11.4 µM] (inactive).

Question: With `CC1=CC(C)(C)N(C)C(=O)N1c1ccc(Cl)cc1` as the compound, how does the AC50 read?
Answer: Its AC50 is 15.8 µM (active).

Question: Which AC50 does the source give for `CN(C)C(=O)c1ccc(-c2cc(NCc3ccccc3)ncn2)cc1` here?
Answer: Its AC50 is “inactive”.

Question: `CC(C)(C)c1cccc(Oc2nn[nH]n2)c1` was tested. Which AC50 did it give?
Answer: Its AC50 is 7.94 µM (active).

Question: For `Cc1cc(C)c2c(-n3cccc3)nn(CC#N)c2n1`, which AC50 is on record?
Answer: The AC50 was 11.2 µM (active).

Question: With `S=c1nc(-c2ccccc2)oc2c1CCCC2` as the compound, how does the AC50 read?
Answer: Its AC50 is 15.8 µM (active).

Question: With `Nc1ccc(S(=O)(=O)Nc2ccccn2)cc1` as the compound, how does the activity, negative = inhibition read?
Answer: Its activity, negative = inhibition is 35.2% [at 25.6 µM] (inactive).

Question: With `O=C(CCS(=O)(=O)c1cccs1)N1CCN(c2ccc(F)cc2)CC1` as the compound, how does the AC50 read?
Answer: Its AC50 is 0.891 µM (active).

Question: How did the AC50 turn out when `Cc1noc(C)c1-c1ccc2ncnc(N3CCOCC3)c2c1` was run?
Answer: Its AC50 is “inactive”.

Question: With `COc1ccc(CSC2=C(C#N)C(=O)NC3(CCCCC3)S2)cc1` as the compound, how does the activity, negative = inhibition read?
Answer: The activity, negative = inhibition was -6.47% [at 11.4 µM] (inactive).

Question: For `COc1cc(Br)cc2cc(C(=O)NCC3CCCO3)c(=O)oc12` (configuration not stated), which AC50 is on record?
Answer: Its AC50 is 0.398 µM (active).

Question: How did the activity, negative = inhibition turn out when `CCOC(=O)N/N=C1/C[C@@H](O)[C@@H](O)[C@@H]2[C@@H]3C(=O)N(CC)C(=O)[C@H]3CC[C@@H]12` was run?
Answer: The activity, negative = inhibition was 25.5% [at 11.4 µM] (inactive).

Question: With `COc1ccccc1CCn1c(=O)c(-c2cc(F)cc(F)c2)nc2cncnc21` as the compound, how does the AC50 read?
Answer: The AC50 was 1.58 µM (active).

Question: For `COc1cc([C@H](O)CO)ccc1O`, which AC50 is on record?
Answer: The AC50 was “inactive”.

Question: `Cc1cccc(NC(=O)CSc2nc3ccccc3c3nc(CCc4c(C)n[nH]c4C)nn23)c1` was tested. Which AC50 did it give?
Answer: The AC50 was 7.94 µM (active).

Question: With `COC(=O)[C@@H]1C[C@H]1[C@@H](NC(=O)Oc1ccc(F)cc1)c1ccccc1` as the compound, how does the AC50 read?
Answer: The AC50 was 10 µM (active).

Question: `CC[C@H](Cc1c(I)cc(I)c(N)c1I)C(=O)O` was tested. Which AC50 did it give?
Answer: Its AC50 is “inactive”.

Question: How did the AC50 turn out when `CC(C)Nc1cc(C(F)(F)F)nc(-c2ccccn2)n1` was run?
Answer: Its AC50 is “inactive”.

Question: Which AC50 does the source give for `Cn1cc(C(=O)c2ccc(Cl)cc2Cl)cc1C(=O)O` here?
Answer: Its AC50 is “inactive”.

Question: With `Cn1sc(NC(=O)c2ccccc2Cl)nc1=O` as the compound, how does the AC50 read?
Answer: The AC50 was 14.1 µM (active).

Question: How did the AC50 turn out when `CCC(C)C(NS(=O)(=O)c1ccc(C)cc1)C(=O)Oc1ccc2c3c(c(=O)oc2c1)CCC3` (configuration not stated) was run?
Answer: Its AC50 is 3.98 µM (active).

Question: Which AC50 does the source give for `O=C(c1ccncc1)N1CCC2(CCCN(Cc3ccccc3)C2)CC1` here?
Answer: Its AC50 is “inactive”.

Question: With `COc1cccc(-c2cncnc2NCc2ccccc2OC)c1` as the compound, how does the AC50 read?
Answer: The AC50 was 2 µM (active).

Question: Which AC50 does the source give for `CCn1c(CC(=O)Nc2ccc(C)cc2)nnc1SCC(=O)Nc1nc(C)cs1` here?
Answer: The AC50 was “inactive”.

Question: `O=C(c1ccco1)N1CCC2(CCN(Cc3ccccc3)CC2)CC1` was tested. Which AC50 did it give?
Answer: Its AC50 is “inactive”.

Question: For `CC(C)=CC(=O)OCC(=O)Nc1ncc(Cl)c(C)c1Cl`, which AC50 is on record?
Answer: Its AC50 is 15.8 µM (active).

Question: `C[C@@H](C(=O)Cc1ccc2ccccc2c1)[C@@H]1C[C@@]1(C)[C@@H](NP(=O)(c1ccccc1)c1ccccc1)c1ccccc1` was tested. Which AC50 did it give?
Answer: The AC50 was “inactive”.

Question: Which AC50 does the source give for `Cc1nc2c(n1C1CCCCC1)C(=O)c1ccccc1C2=O` here?
Answer: The AC50 was 2.82 µM (active).

Question: `CC(C)c1ccc(CNc2cc(N3CCCC3)ccc2[N+](=O)[O-])cc1` was tested. Which AC50 did it give?
Answer: The AC50 was 1.78 µM (active).

Question: Which AC50 does the source give for `CCOC(=O)C(/C(N)=N/C(=O)Nc1ccccc1)=C(\C)O` here?
Answer: Its AC50 is 17.8 µM (active).

Question: `O=C(Nc1cccc(F)c1)N1CCC2(CC1)CCN(C(=O)c1cnccn1)CC2` was tested. Which AC50 did it give?
Answer: Its AC50 is “inactive”.

Question: Which AC50 does the source give for `C=CC[n+]1c(-c2ccc(C)cc2)csc1NNC(=O)Nc1ccccc1` here?
Answer: The AC50 was 5.01 µM (active).

Question: `CC(=O)N1CCC2(CCCN(c3ncccn3)C2)CC1` was tested. Which AC50 did it give?
Answer: Its AC50 is “inactive”.

Question: `CCc1ccc2c(-c3cccc(Cl)c3)nc(=O)n(CC)c2n1` was tested. Which AC50 did it give?
Answer: The AC50 was “inactive”.

Question: With `CCN=C(Nc1cccc(F)c1)SC1CC(=O)N(c2ccc(OC)cc2)C1=O` (configuration not stated) as the compound, how does the AC50 read?
Answer: The AC50 was 3.98 µM (active).

Question: With `CC(C)=CCc1c2c(c3occ(-c4ccc(O)c(O)c4)c(=O)c3c1O)C=CC(C)(C)O2` as the compound, how does the AC50 read?
Answer: Its AC50 is 2 µM (active).

Question: For `C[N+]1(C)CCc2cc3c(cc2[C@@H]1[C@@H]1C(=O)Oc2c1ccc1c2OCO1)OCO3`, which AC50 is on record?
Answer: Its AC50 is “inactive”.

Question: `Cc1nn(CC(=O)NCc2ccccc2)c(C)c1[N+](=O)[O-]` was tested. Which AC50 did it give?
Answer: Its AC50 is “inactive”.
